Screens as filed in PubChem BioAssay.
Most compounds without a hit are left out; they make up all but 19% or so of the library.
HT1080NT lethal = kills 2HG-producing HT-1080-NT fibrosarcoma cells | Potency, µM (highest dose often 46.1 µM), for the others: at the top dose activity, negative = less viability, hits mostly cytotoxic | 360,000 compounds, 1.6% hits | HT-1080-NT fibrosarcoma viability, CellTiter-Glo ATP luminescence, 48 h;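 further: NT is the 2HG producing partner of a matched IDH1 knockdown line; potency means the concentration at half of the fitted maximal effect; 0% = DMSO-treated cells and -100% = media-only wells without cells; nearly all actives have a fitted effect of over 55% in size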
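Read-out is CellTiter-Glo luminescence after 10 minutes at room temperature, following 48 hours' compound treatment of HT-1080-NT cells (750 cells/well, RPMI, 5% FBS, 37 degrees C).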
IL-1B inflam inh = blocks inflammasome-driven IL-1 beta release. THP-1 LPS/ATP IL-1B secretion, AlphaLISA, 16 h; active compounds read low. activity change, % at 57.5 µM. 360,000 compounds, 4.7% hits; in the data active means activity change below about -50%; inconclusive means mostly about -30% to -49%
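THP-1 cells pretreated 1 hr with compounds (up to 57.5 uM final), then stimulated with LPS (250 ng/mL final) plus ATP (1.25 mM final); secreted IL-1B measured by AlphaLISA after 16 hr, decreased signal indicating inhibition.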
DT40 TDP1 no CPT = qHTS for Inhibitors of human tyrosyl-DNA phosphodiesterase 1 (TDP1): qHTS in cells in absence of CPT; DT40 Tdp1-/- hTDP1 cells, no CPT, ATP luminescence, 48 h; Potency, µM (highest dose often 46.2 µM), for inactives: at the top dose activity change, negative = growth inhibition, usual class: inhibitors; 420,000 compounds, 15% hits; AID 686978, 2013; further: potency means the concentration at half of the fitted maximal effect; nearly all actives have a fitted effect of over 55% in size
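Chicken DT40 Tdp1-/- cells stably complemented with human TDP1 were seeded at 400 cells/well with DMSO in place of 20 nM camptothecin. After compound pinning, cells grew at least 48 hr at 37 °C; viability read by CellTiter-Glo luminescence.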
HT1080 IDH1KD tx = kills HT-1080 cells with IDH1 knockdown | HT-1080 IDH1 knockdown viability, ATP luminescence, 48 h | Potency, µM (doses to about 46.1 µM), for the others: at the highest dose activity, negative = toxicity, hits mostly cytotoxic | 360,000 compounds, 2% hits;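 further: potency means the concentration at half of the fitted maximal effect; 0% = DMSO wells and -100% = cell-free medium wells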
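Luminescent ATP read-out (CellTiter-Glo, 10 min at room temperature) after 48 h compound exposure at 37 °C gave viability of IDH1-knockdown HT-1080 cells. Activity was normalised to DMSO and cell-free wells, then fitted as concentration-response curves.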
DT40 TDP1 CPT = DT40-hTDP1 cell growth loss with CPT; chicken DT40 Tdp1-/-;hTDP1 cells + 20 nM CPT, ATP luminescence, 48 h; 420,000 compounds, 12% hits; Potency, µM (top dose mostly 46.2 µM), without a hit: top-dose activity change, negative = growth inhibition, hits mostly inhibitors; further: potency means the concentration at half of the fitted maximal effect; nearly all actives have a fitted effect of over 55% in size
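Cell growth measured by CellTiter-Glo luminescence after a minimum 48 h, 37 C compound exposure with 20 nM CPT in Tdp1-knockout DT40 cells stably expressing hTDP1, seeded 400/well; qHTS titration format.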
An asterisk follows results filed as active; ? = inconclusive; nt = no result given. Unless noted, the call rests on the fitted dose curve; in most records, active means well fitted curve in the direction sought with a large enough effect; inconclusive means small, poorly fitted or top-dose-only effect, or another doubt; inactive means no such curve, though single readings can be large; an effect the other way counts as inactive or inconclusive. Unless noted, on the % scale 0 is the no-effect control and ±100 the full control effect.

SMILES | HT1080NT lethal | IL-1B inflam inh | DT40 TDP1 no CPT | HT1080 IDH1KD tx | DT40 TDP1 CPT
NC(=S)NC(=O)/C=C/c1ccccc1 | -17% | -96* | ? | -18% | -10%
CC(=O)c1ccc(N2CCN(S(=O)(=O)c3ccc4c(c3)CC(C)N4C(C)=O)CC2)cc1 (configuration not stated) | ? | 50 | 7.3µM* | ? | 23µM*
CC(=O)N1CCC2(CC1)C/C(=N\NC(=S)Nc1ccc(C)cc1)c1cc(O)ccc1O2 | ? | -29 | ? | ? | 15µM*
COc1ccc(CCNC(=O)CCn2c(=O)c3ccccc3n(Cc3ccccc3)c2=O)cc1OC | nt | nt | 18µM* | nt | ?
COc1ccc(CN2CCN(C(=O)c3ccc(S(=O)(=O)NCc4ccco4)cc3)CC2)cc1 | -25% | -1 | 18µM* | ? | ?
c1ccc(OCc2nc3ccccc3[nH]2)cc1 | -5% | 10 | -23% | -6% | ?
COc1cccc(CC(=O)Nc2ccc3nc(Nc4cccc(C(F)(F)F)c4)cc(C)c3c2)c1 | nt | nt | 18µM* | nt | ?
COc1cc(CC(=O)N2CCN(S(=O)(=O)c3ccc(C(C)C)cc3)CC2)cc(OC)c1OC | -9% | -11 | 21µM* | -3% | 21µM*
CC(=O)c1ccc(OCC(O)CNCc2ccc3c(c2)OCO3)cc1 (configuration not stated) | 2% | -7 | -13% | 2% | -18%
CN1CCN(C2=Cc3cc(Cl)ccc3Sc3cc(F)ccc32)CC1 | ? | -100* | 29µM* | ? | ?
CCCOc1cccc(NC(=O)c2c(-c3ccccc3)noc2C)c1 | 4% | -26 | ? | -1% | -28%
Cc1ccc(Nc2nnc(SCC(=O)Nc3cccc(S(=O)(=O)N4CCCCC4)c3)s2)cc1 | -6% | -14 | 18µM* | -20% | ?
c1ccc2c(c1)OCC(c1csc3ncnc(N4CCCC4)c13)O2 (configuration not stated) | -22% | -7 | 10µM* | -18% | 15µM*
Cc1ccc(S(=O)(=O)N2CCN(C(=O)CC(C)n3nc(C)c(Cl)c3C)CC2)cc1 (configuration not stated) | -1% | 2 | -28% | -4% | -13%
COc1ccccc1C(=O)NCC(c1ccc(N(C)C)cc1)N1CCc2ccccc21 (configuration not stated) | nt | nt | 16µM* | nt | 21µM*
CC(c1nccs1)N(C)C(=O)CCc1nnc(-c2ccc(-c3ccccc3)cc2)o1 (configuration not stated) | -24% | ? | -85% | -1% | 15µM*
Fc1cccc(Nc2ncnc3c2cnn3-c2ccccc2)c1 | -8% | -10 | 16µM* | -8% | ?
O=C(COc1ccc(Cl)cc1Br)Nc1ccccc1N1CCCC1 | -8% | -3 | ? | -5% | 21µM*
COC(=O)c1cn(CCOc2ccccc2F)c2ccccc12 | -2% | -19 | -8% | -12% | -27%
CC(CN(C)Cc1ccccc1)OC(=O)c1ccc(F)cc1 (configuration not stated) | 0% | -8 | 10µM* | 0% | 15µM*
CN(C)CCC(Oc1ccccc1OCc1ccccc1)c1ccccc1 (configuration not stated) | ? | -90* | 16µM* | ? | ?
CC(C)(C)c1ccc(C(=O)N2CCC2(C)C(=O)NCc2cccc3ccccc23)cc1 (configuration not stated) | ? | 0 | -96% | ? | 18µM*
Cc1ccc(S(=O)(=O)Nc2nc(C)c(NC(=O)Nc3ccc(Cl)cc3Cl)s2)cc1 | -2% | ? | -20% | -2% | -8%
COc1ccc(-c2nnc(NC(=O)c3ccc(F)cc3)o2)cc1 | -7% | 45 | ? | ? | 2.9µM*
COc1ccccc1NC(=O)C1=C(C)Nc2nc(-c3ccccc3)nn2C1c1ccccn1 (configuration not stated) | 8% | -3 | -2% | 5% | 9%
SMILES | HT1080NT lethal | IL-1B inflam inh | DT40 TDP1 no CPT | HT1080 IDH1KD tx | DT40 TDP1 CPT
COCCCNCCOCCOc1ccccc1-c1ccccc1 | -8% | -22 | ? | -15% | ?
Cc1c(NC(=O)Cn2ccc([N+](=O)[O-])n2)c(=O)n(-c2ccccc2)n1C | 0% | -10 | 5% | -1% | -25%
O=C(c1ccncc1)c1ccc(N2CCN(C3CC(=O)N(Cc4cccs4)C3=O)CC2)cc1 (configuration not stated) | 12µM* | -3 | 23µM* | -28% | 16µM*
CCn1c(=O)cc(SCC(=O)Nc2cc(Cl)ccc2OC)c2ccccc21 | nt | nt | 16µM* | nt | ?
COc1ccc(S(=O)(=O)N(C)C[C@H]2Oc3ccc(NS(=O)(=O)c4cccs4)cc3C(=O)N([C@H](C)CO)C[C@@H]2C)cc1 | 7% | -21 | ? | 5% | -23%
COc1cc(C(C)=O)ccc1OCC(O)CN(CCO)Cc1ccccc1 (configuration not stated) | 7% | -3 | -2% | 2% | -3%
COc1ccc(C(=O)NCC(=O)OCc2ccc(F)cc2)cc1 | 10% | 24 | 1% | 10% | 2%
Cc1ccccc1NC(=S)Nc1ccccc1 | 19% | 17 | -18% | 23% | -6%
Cc1ccsc1CN(C(=O)c1ccc(OCC(C)C)cc1)C1CCS(=O)(=O)C1 (configuration not stated) | nt | nt | 15µM* | nt | ?
CN(C)c1ccc(/C=C/N2C=CCc3c2ccc2ccccc32)cc1 | nt | nt | 0.089µM* | nt | 0.079µM*
CCCCN(CC)CCCNC(=O)CCN1N=C(c2ccc(OC)cc2)CCC1=O | nt | nt | -12% | nt | -1%
COc1ccccc1-c1cc(C(F)(F)F)n2ncc(S(=O)(=O)c3ccccc3)c2n1 | 1% | -6 | ? | -3% | ?
CC(=O)Nc1ccc(S(=O)(=O)N/N=C/c2ccc(C)s2)cc1 | 0% | -3 | -3% | 0% | ?
CC(C)=C1CCC(C)CC1=NNC(N)=S (configuration not stated) | -2% | ? | 21µM* | -3% | ?
Cc1ccc(C(=O)CCC(=O)NCc2ccc(Cl)cc2)cc1 | 0% | 5 | -6% | 14% | -10%
COc1cccc(/C=C/c2ccc3cccc(O)c3n2)c1OC | -20% | 35 | 16µM* | ? | ?
CC(C)c1ccc(NC(=O)C2Cc3c(-c4cccc(C(N)=O)c4)ccnc3O2)cc1 (configuration not stated) | -21% | ? | ? | 0% | 16µM*
O=C(Nc1ccccc1)N1CCCC2(CCN(C(=O)c3ccco3)CC2)C1 | nt | nt | 0% | nt | 7%
Clc1cccc(N/N=C(\Cc2nc3ccccc3[nH]2)c2ccccc2)c1 | 4% | -104* | ? | -23% | ?
O=C(Cc1cccs1)Nc1cccc(-c2nnc(-c3ccco3)o2)c1 | -9% | ? | 12µM* | -13% | 16µM*
